Measured values: ChEMBL document CHEMBL1961873, “Compounds: GSK PKIS; Assays: Nanosyn kinase panel” (2012)

What was measured:
[1] = molecular target: T1, Serine/threonine-protein kinase Nek9 (Homo sapiens) (UniProt Q8TD19); conditions: at 1 µM;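 also: each value is a mean percent inhibition of NEK9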
T1 sequence (whole entry): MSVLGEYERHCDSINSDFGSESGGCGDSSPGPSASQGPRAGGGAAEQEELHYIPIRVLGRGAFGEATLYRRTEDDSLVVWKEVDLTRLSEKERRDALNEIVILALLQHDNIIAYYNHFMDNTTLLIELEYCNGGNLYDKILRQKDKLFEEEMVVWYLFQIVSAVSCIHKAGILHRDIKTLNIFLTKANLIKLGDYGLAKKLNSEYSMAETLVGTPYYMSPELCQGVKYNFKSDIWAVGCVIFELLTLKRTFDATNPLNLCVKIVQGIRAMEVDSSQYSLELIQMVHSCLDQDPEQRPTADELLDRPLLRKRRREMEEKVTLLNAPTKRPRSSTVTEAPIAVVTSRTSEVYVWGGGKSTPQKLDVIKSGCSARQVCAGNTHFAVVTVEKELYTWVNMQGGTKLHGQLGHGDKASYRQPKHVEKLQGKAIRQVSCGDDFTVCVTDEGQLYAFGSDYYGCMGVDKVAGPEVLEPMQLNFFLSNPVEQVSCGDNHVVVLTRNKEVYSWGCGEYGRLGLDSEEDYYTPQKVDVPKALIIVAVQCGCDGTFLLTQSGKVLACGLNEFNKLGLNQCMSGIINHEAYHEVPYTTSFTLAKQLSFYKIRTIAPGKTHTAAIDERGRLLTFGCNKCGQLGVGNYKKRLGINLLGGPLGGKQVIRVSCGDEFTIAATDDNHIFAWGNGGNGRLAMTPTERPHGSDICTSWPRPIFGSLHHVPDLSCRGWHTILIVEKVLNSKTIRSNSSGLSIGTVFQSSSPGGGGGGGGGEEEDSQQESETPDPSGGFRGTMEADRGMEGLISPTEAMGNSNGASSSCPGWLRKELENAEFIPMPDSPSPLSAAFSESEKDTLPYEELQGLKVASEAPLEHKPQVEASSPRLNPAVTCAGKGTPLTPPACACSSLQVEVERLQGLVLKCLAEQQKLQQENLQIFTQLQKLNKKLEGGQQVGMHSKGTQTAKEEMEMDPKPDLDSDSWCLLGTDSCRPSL

[2] = molecular target: Serine/threonine-protein kinase PLK1 (Homo sapiens) (UniProt P53350); conditions: at 0.1 µM
[3] = molecular target: Serine/threonine-protein kinase PLK1 (Homo sapiens) (UniProt P53350); conditions: at 1 µM
[4] = molecular target: T2, Dual specificity protein kinase TTK (Homo sapiens) (UniProt P33981); conditions: at 0.1 µM
T2 sequence (whole entry): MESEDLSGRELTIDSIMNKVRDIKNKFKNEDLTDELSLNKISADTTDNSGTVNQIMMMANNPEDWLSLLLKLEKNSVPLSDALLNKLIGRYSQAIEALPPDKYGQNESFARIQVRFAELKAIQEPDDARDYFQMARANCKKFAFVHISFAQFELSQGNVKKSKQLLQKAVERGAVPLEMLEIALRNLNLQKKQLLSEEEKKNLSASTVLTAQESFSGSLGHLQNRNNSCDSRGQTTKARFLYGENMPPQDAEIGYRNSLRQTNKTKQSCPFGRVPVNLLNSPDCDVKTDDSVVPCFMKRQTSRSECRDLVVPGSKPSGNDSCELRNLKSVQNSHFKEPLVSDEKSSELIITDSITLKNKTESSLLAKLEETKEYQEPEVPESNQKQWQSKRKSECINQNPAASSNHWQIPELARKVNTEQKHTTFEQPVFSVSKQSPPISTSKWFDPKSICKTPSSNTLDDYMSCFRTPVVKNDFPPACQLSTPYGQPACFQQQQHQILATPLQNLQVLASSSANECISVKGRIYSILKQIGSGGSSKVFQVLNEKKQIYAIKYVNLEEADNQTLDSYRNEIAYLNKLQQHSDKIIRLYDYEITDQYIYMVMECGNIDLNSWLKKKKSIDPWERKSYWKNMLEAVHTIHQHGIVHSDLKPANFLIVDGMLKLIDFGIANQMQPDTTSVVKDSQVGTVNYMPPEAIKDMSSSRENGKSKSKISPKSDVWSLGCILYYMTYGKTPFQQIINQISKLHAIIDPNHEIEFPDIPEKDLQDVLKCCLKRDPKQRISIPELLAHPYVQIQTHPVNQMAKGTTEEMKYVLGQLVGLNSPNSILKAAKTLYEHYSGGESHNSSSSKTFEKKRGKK

[5] = system: T3, Receptor-type tyrosine-protein kinase FLT3 (Homo sapiens), P36888 [D835Y]; conditions: at 1 µM
T3 sequence (whole entry): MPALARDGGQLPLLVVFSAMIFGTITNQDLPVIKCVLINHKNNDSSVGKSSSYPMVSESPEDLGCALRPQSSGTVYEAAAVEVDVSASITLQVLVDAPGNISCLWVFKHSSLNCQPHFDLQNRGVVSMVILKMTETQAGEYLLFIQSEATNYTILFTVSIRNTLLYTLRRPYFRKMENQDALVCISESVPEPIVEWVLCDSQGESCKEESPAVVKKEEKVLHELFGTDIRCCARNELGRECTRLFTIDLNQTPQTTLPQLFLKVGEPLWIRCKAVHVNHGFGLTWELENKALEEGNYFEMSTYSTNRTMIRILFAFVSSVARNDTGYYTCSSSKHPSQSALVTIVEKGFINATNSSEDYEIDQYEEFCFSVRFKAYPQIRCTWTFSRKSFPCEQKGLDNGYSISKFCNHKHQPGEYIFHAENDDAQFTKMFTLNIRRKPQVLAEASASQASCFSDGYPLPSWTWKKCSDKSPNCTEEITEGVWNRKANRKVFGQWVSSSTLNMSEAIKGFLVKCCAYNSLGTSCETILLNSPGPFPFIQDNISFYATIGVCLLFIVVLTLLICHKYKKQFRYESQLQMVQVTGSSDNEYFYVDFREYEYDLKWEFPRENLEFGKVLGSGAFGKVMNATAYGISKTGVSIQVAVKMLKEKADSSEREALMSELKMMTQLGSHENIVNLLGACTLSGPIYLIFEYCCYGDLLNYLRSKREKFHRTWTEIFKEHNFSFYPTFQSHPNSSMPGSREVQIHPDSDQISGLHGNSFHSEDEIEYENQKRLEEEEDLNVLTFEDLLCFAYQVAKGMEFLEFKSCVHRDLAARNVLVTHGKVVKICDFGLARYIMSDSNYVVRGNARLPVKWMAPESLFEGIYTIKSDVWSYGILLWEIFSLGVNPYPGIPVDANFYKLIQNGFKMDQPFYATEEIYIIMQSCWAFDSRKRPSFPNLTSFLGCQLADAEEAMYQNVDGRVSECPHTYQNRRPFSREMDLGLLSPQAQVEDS

[6] = molecular target: Vascular endothelial growth factor receptor 3 (Homo sapiens) (UniProt P35916); conditions: at 0.1 µM
[7] = molecular target: Vascular endothelial growth factor receptor 3 (Homo sapiens) (UniProt P35916); conditions: at 1 µM
[8] = molecular target: Macrophage colony-stimulating factor 1 receptor (Homo sapiens) (UniProt P07333); conditions: at 0.1 µM
[9] = molecular target: Macrophage colony-stimulating factor 1 receptor (Homo sapiens) (UniProt P07333); conditions: at 1 µM
[10] = molecular target: Tyrosine-protein kinase Fyn (Homo sapiens) (UniProt P06241); conditions: at 0.1 µM
Chain of Tyrosine-protein kinase Fyn (Homo sapiens) (P06241 2-537 limits assumed): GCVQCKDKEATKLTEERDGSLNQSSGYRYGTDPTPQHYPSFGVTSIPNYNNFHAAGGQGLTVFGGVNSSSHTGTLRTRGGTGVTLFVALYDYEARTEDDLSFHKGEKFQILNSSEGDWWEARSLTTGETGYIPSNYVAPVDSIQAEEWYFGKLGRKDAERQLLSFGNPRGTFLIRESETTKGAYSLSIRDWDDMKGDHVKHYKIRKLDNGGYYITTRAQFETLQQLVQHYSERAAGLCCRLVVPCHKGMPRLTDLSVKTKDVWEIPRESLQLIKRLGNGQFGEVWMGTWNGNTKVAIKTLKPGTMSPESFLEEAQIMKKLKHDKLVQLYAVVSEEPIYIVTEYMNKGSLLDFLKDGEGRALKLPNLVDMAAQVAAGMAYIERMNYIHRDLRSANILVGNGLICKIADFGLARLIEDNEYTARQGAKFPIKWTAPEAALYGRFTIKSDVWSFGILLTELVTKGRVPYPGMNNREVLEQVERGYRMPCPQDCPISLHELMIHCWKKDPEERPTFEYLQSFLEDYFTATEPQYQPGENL

Chain of Macrophage colony-stimulating factor 1 receptor (Homo sapiens) (P07333 whole entry): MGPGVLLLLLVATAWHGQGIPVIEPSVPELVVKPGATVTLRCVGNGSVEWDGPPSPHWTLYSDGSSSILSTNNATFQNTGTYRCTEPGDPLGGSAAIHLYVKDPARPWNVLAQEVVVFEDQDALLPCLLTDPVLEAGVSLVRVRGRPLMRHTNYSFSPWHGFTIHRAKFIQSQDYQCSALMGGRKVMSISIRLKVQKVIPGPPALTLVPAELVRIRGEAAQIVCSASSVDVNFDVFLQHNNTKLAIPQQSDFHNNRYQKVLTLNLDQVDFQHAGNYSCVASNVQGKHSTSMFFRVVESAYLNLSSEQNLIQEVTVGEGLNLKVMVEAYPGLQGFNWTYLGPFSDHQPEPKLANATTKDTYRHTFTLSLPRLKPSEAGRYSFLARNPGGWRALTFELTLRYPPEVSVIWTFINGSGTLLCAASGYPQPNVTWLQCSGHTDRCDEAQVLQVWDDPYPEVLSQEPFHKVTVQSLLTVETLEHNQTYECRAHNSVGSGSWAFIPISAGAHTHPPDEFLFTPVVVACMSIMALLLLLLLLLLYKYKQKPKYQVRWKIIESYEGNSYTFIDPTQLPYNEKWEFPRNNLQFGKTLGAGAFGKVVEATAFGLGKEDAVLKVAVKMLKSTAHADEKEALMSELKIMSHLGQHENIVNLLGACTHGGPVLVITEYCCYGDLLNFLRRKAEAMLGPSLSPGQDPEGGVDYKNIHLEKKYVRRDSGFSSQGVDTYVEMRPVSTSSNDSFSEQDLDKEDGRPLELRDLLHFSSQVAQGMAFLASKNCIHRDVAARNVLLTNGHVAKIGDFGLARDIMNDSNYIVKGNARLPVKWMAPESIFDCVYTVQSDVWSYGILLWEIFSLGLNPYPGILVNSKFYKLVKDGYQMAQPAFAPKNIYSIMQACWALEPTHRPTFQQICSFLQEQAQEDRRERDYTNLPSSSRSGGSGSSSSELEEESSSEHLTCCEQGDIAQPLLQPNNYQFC
Chain of Serine/threonine-protein kinase PLK1 (Homo sapiens) (P53350 whole entry): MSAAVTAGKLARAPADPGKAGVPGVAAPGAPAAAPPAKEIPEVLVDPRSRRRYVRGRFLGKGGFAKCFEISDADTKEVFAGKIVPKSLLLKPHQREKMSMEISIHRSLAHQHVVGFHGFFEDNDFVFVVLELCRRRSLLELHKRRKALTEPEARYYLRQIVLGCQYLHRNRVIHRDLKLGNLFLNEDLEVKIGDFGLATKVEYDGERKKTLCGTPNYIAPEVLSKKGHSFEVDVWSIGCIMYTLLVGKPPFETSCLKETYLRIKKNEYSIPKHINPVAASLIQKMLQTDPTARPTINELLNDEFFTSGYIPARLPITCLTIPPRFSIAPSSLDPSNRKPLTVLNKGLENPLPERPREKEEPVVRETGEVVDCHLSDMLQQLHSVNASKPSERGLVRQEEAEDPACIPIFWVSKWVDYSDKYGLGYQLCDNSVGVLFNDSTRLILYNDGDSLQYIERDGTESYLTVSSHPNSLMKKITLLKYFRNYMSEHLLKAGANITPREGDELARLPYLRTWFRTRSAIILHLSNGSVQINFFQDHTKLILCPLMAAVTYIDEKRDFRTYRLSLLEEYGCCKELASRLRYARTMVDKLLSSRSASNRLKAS
Chain of Vascular endothelial growth factor receptor 3 (Homo sapiens) (P35916 whole entry): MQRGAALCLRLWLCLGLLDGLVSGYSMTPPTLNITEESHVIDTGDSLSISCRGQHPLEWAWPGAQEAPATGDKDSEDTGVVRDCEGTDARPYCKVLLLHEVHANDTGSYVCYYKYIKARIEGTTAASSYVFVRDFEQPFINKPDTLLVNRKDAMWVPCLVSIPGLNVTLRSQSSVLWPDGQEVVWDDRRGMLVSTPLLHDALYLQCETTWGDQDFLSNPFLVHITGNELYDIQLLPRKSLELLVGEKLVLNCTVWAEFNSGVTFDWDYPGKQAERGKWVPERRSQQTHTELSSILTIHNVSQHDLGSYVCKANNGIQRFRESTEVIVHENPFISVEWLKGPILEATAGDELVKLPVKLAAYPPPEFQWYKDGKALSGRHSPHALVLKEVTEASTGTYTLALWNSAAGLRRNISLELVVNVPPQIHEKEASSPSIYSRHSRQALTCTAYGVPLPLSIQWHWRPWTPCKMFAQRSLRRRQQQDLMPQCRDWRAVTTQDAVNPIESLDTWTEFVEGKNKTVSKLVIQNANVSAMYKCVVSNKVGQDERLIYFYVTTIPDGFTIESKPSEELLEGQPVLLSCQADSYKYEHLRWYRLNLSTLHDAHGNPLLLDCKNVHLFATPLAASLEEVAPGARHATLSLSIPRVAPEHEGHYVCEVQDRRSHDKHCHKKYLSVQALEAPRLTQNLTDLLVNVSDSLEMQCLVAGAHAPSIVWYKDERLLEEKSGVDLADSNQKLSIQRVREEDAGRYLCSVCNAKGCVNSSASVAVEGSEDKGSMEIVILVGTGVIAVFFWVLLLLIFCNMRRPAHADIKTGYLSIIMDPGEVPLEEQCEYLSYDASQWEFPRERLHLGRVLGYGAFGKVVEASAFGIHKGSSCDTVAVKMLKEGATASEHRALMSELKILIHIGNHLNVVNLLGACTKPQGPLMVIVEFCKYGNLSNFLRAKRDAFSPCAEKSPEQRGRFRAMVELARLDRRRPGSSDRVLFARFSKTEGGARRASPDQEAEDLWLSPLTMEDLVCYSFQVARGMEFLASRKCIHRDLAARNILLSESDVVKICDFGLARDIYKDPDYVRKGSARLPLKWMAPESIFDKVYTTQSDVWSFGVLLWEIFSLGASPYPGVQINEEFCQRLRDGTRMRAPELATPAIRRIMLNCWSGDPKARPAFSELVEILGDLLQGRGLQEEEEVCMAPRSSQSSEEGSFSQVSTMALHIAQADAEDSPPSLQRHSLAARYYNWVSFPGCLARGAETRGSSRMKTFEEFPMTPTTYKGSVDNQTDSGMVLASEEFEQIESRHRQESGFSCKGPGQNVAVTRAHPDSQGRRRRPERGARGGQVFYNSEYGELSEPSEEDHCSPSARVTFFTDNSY

NS(=O)(=O)c1ccc(Nc2cc(-c3ccc(O)c(F)c3)n[nH]2)cc1
inhibition [1]: 2.31% | inhibition [2]: -1.16% | inhibition [3]: -3.09% | inhibition [4]: -2.03% | inhibition [5]: 34.1% | inhibition [6]: 0.48% | inhibition [7]: 16.5% | inhibition [8]: 0.43% | inhibition [9]: 23.6% | inhibition [10]: 0.43%

Fc1ccc(-c2ncn(C3CCNCC3)c2-c2ccnc(Oc3ccc4c(c3)OCO4)n2)cc1
inhibition [1]: 7.95% | inhibition [2]: 4.77% | inhibition [3]: 3.7% | inhibition [4]: 7.25% | inhibition [5]: -0.75% | inhibition [6]: 3.31% | inhibition [7]: 5.76% | inhibition [8]: 2.5% | inhibition [9]: 12.1% | inhibition [10]: 1.06%

Fc1ccc(-c2ncn(CCCN3CCOCC3)c2-c2ccncc2)cc1
inhibition [1]: 3.15% | inhibition [2]: -0.58% | inhibition [3]: -0.73% | inhibition [4]: 5.04% | inhibition [5]: 0.03% | inhibition [6]: 0.07% | inhibition [7]: 0.05% | inhibition [8]: 0.18% | inhibition [9]: 1.37% | inhibition [10]: -0.55%

COc1cccc(/C=N/Nc2ncnc3c2cnn3-c2cccc(OC)c2)c1
inhibition [1]: 11.2% | inhibition [2]: 5.9% | inhibition [3]: 5.49% | inhibition [4]: 7.19% | inhibition [5]: 7.24% | inhibition [6]: 1.81% | inhibition [7]: -0.55% | inhibition [8]: 1.79% | inhibition [9]: 6.37% | inhibition [10]: 2.39%

CN(c1ccc(NC(=O)Nc2c(Cl)cccc2Cl)cc1)c1ccnc(Nc2cccc(CS(C)(=O)=O)c2)n1
inhibition [1]: -6.03% | inhibition [2]: 0.57% | inhibition [3]: 0.37% | inhibition [4]: 3.9% | inhibition [5]: 28.8% | inhibition [6]: 23% | inhibition [7]: 41.7% | inhibition [8]: 92.1% | inhibition [9]: 96.2% | inhibition [10]: 2.74%

COC(=O)Nc1nc2ccc(Sc3ccc(NC(=O)Nc4cc(C(F)(F)F)ccc4F)cc3)cc2[nH]1
inhibition [1]: -0.45% | inhibition [2]: -0.3% | inhibition [3]: 0.84% | inhibition [4]: 1.23% | inhibition [5]: 6.34% | inhibition [6]: 14.8% | inhibition [7]: 21.7% | inhibition [8]: 0.81% | inhibition [9]: 3.42% | inhibition [10]: -1.41%

NS(=O)(=O)c1ccc(N/N=C2\C(=O)Nc3ccc(C(=O)NCCCn4ccnc4)cc32)cc1
inhibition [1]: 19% | inhibition [2]: 6.29% | inhibition [3]: 4.25% | inhibition [4]: 37.3% | inhibition [5]: 32.9% | inhibition [6]: 4.15% | inhibition [7]: 26.7% | inhibition [8]: 2.86% | inhibition [9]: 6.33% | inhibition [10]: 2.07%

Nc1nccc(-c2c(-c3ccc(F)cc3)ncn2C2CCC(O)CC2)n1 (stereo not given)
inhibition [1]: -1.68% | inhibition [2]: -2.32% | inhibition [3]: -1.2% | inhibition [4]: -4.27% | inhibition [5]: 0.98% | inhibition [6]: 1.39% | inhibition [7]: -0.22% | inhibition [8]: 2.19% | inhibition [9]: 14.7% | inhibition [10]: 1.57%

CCN(CC)Cc1ccc(Nc2nccc(-c3cnn4ncccc34)n2)cc1
inhibition [1]: 13.7% | inhibition [2]: 5.43% | inhibition [3]: 8.15% | inhibition [4]: 12.4% | inhibition [5]: 17.1% | inhibition [6]: -5.53% | inhibition [7]: 0.13% | inhibition [8]: 29.6% | inhibition [9]: 68.9% | inhibition [10]: -1.69%

COc1cc2ncn(-c3cc(OCc4ccccc4C(F)(F)F)c(C(C)=O)s3)c2cc1OC
inhibition [1]: 5.55% | inhibition [2]: 20.5% | inhibition [3]: 67.7% | inhibition [4]: 6.18% | inhibition [5]: 2.27% | inhibition [6]: 3.53% | inhibition [7]: 5.96% | inhibition [8]: 0.38% | inhibition [9]: 10.8% | inhibition [10]: 1.85%

CCc1cccc(CC)c1/C=C/c1cncc(C(=O)NC)c1
inhibition [1]: -1.94% | inhibition [2]: 1.32% | inhibition [3]: 1.99% | inhibition [4]: 3.43% | inhibition [5]: 4.06% | inhibition [6]: 1.11% | inhibition [7]: 2.42% | inhibition [8]: -1.63% | inhibition [9]: 6.91% | inhibition [10]: 3.51%

NC(=O)c1cc(-c2ccc(F)cc2)cc(-c2ccncc2)c1N
inhibition [1]: 19.1% | inhibition [2]: 5.25% | inhibition [3]: 2.93% | inhibition [4]: 11.9% | inhibition [5]: -3.97% | inhibition [6]: -0.28% | inhibition [7]: 0.18% | inhibition [8]: 2.97% | inhibition [9]: 15.4% | inhibition [10]: 0.07%

COc1ccc(C2=C(N3CCc4ccccc43)C(=O)NC2=O)cc1
inhibition [1]: 7.64% | inhibition [2]: 4.84% | inhibition [3]: 4.9% | inhibition [4]: 9.59% | inhibition [5]: 3.5% | inhibition [6]: 1.33% | inhibition [7]: 3.21% | inhibition [8]: 2.49% | inhibition [9]: 4.23% | inhibition [10]: 2.77%

Cc1ccc(C(=O)NC(C)C)cc1-c1ccc(C(=O)NCC2CC2)cc1
inhibition [1]: 4.93% | inhibition [2]: -2.88% | inhibition [3]: 0.01% | inhibition [4]: -5.71% | inhibition [5]: 5.33% | inhibition [6]: 1.2% | inhibition [7]: 2.58% | inhibition [8]: -3.16% | inhibition [9]: 0.94% | inhibition [10]: -0.23%

CCc1nccc2c1nc(-c1nonc1N)n2CC
inhibition [1]: 2.52% | inhibition [2]: 0.58% | inhibition [3]: 1.55% | inhibition [4]: 3.28% | inhibition [5]: -1.94% | inhibition [6]: -0.59% | inhibition [7]: 3.19% | inhibition [8]: -0.59% | inhibition [9]: 1.95% | inhibition [10]: 2.96%

COc1cc(Nc2ncc(-c3ccccc3)o2)cc(OC)c1OC
inhibition [1]: 8.49% | inhibition [2]: -0.55% | inhibition [3]: 2.1% | inhibition [4]: 5.82% | inhibition [5]: 63.1% | inhibition [6]: 7.69% | inhibition [7]: 36.7% | inhibition [8]: 20.1% | inhibition [9]: 57.6% | inhibition [10]: 6.4%
